Results as given in PubChem BioAssay (NCI).
This is part of a sample that, as a whole, favours compounds with a hit. Of some 83,000 tested, about 20% had one in any assay.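 Step 1: grow cells in 96-well plates. Step 2: add test compound at a single concentration. Step 3: incubate 48 h. Step 4: record percent growth.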 Values without a mark were called inactive. The source made the active and inactive calls. How the source made its calls: active means growth percent below 10; inactive means the rest.

How the values were obtained:
[1] = tested on: HL-60(TB) leukemia; assay: NCI-60 one-dose screen, 48 h (100 = growth as untreated, 0 = no growth, -100 = all killed); conditions: 10 µM unless noted
[2] = tested on: MDA-MB-468 breast; assay: as above; conditions: 10 µM unless noted

COc1cc2c(c(OC)c1OC)C(=O)CC(c1cccc(NC(=O)c3cc([N+](=O)[O-])ccc3Cl)c1)O2 (centres undefined)
growth [1]: 34.1%

CCOC(=O)CNC(=O)CN(Cc1ccccc1)C(=O)[C@@]1(C)CCC[C@]2(C)[C@H]3C[C@H]4C(C(C)C)=C[C@]3(CC[C@H]21)[C@@H]1C(=O)OC(=O)[C@@H]14
growth [1]: 9.46% (active)

CC(C)C[C@H](NC(=O)[C@@H]1CCCCCCCCCCC(=O)N[C@@H](CC(=O)N2CCC[C@@H]2C2CCCC2)C(=O)N1)B(O)O
growth [1]: -33.3% (active)

COc1ccc2c(c1)C1(C)CCN(C)CC(C1)C2O (centres undefined)
growth [2]: 101%

CCCN1C(=O)NC(=O)C(CC)(N2C(=O)c3c(F)c(F)c(F)c(F)c3C2=O)C1=O (centres undefined)
growth [2]: -50.8% (active)

CCOc1cc(/C=N\Nc2nnc(C)n2N)c(C)cc1N(CCCl)CCCl
growth [2]: -21.1% (active)

CC1=C2C(=C[C@@](C)(C=O)[C@@H]2O)C(=O)[C@](C)(O)C12CC2
growth [2]: -66.7% (active)

O=C(O)c1[nH]c(=O)[nH]c(=O)c1F
growth [2]: 107%

COc1cc([C@@H]2c3cc4c(c(O)c3C[C@H]3COC(=O)[C@@H]32)OCO4)cc(OC)c1OC
growth [2]: 5.12% (active)

O=C1C2CC=CCC2C(=O)N1SC(Cl)(Cl)Cl (centres undefined)
growth [2]: 103%

CC(C)CCC1C(=O)NC(=O)NC1=O
growth [2]: 114%

Nc1c(F)cc(-c2nc3cc(F)ccc3[se]2)cc1Br
growth [2]: -35.4% (active)

COc1ccc(CN2CCN(Cc3ccccc3)CC2)c(O)c1
growth [2]: 75.5%

COc1ccc(C(C#N)C(C)=O)cc1 (centres undefined)
growth [2]: 106%
